The source of these data is PubChem BioAssay (EPA / NIEHS).

Values joined by “and” are separate entries in the source; they are usually repeats but may differ in a detail not shown here. Equal entries are not always repeated. The source holds several records for some structures; these can differ, active in one and inactive in another. Active and inactive are the calls of the source. Rule for the calls: active = hit-call score of the fitted dose curve at least 0.9, where 1 is the maximum; inactive = score below 0.9.

Read-out in assay [1]: Urokinase-type plasminogen activator receptor (uPAR), PLAUR (gene 5329)
Briefly: BSK_BE3C_uPAR: BioMAP Diversity Plus: BE3C Assay for Urokinase-type plasminogen activator receptor (uPAR) Biomarker Activity (AID 2283039).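 Note: uPAR protein level measured by ELISA on the cells; cells exposed to compound for one day before measurement.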 Particulars: primary human bronchial epithelial cells; actives raise or lower the signal. Put shortly: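 Chemically treated human bronchial epithelial cells (lung primary) are assayed for uPAR by ELISA after 24 h, with data fitted in both directions using DMSO as negative control.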

Read-out in assay [2]: Interleukin-6 (IL6), IL6 (gene 3569)
Briefly: BSK_CASM3C_IL6: BioMAP Diversity Plus: CASM3C Assay for Interleukin-6 (IL6) Biomarker Activity for (AID 2283040). Particulars: primary human coronary artery smooth muscle cells; actives raise or lower the signal.

Read-out in assay [3]: Tissue plasminogen activator (tPA), PLAT (gene 5327)
Briefly: BSK_BE3C_tPA: BioMAP Diversity Plus: BE3C Assay for Tissue plasminogen activator (tPA) Biomarker Activity (AID 2283041).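 For outcome: tPA level quantified by ELISA one day after compound addition.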 The conditions noted are these: primary human bronchial epithelial cells; actives raise or lower the signal. Put shortly:
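Using human lung primary bronchial epithelial cells, tPA was measured by ELISA 24 h after dosing; data fitted relative to DMSO.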

Read-out in assay [4]: Interleukin-8 (IL8), CXCL8 (gene 3576)
Briefly: BSK_CASM3C_IL8: BioMAP Diversity Plus: CASM3C Assay for Interleukin-8 (IL8) Biomarker Activity (AID 2283042).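 Note: IL-8 protein level quantified by ELISA.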 Particulars: primary human coronary artery smooth muscle cells; actives raise or lower the signal.

Read-out in assay [5]: Human Leukocyte Antigen - DR isotype (HLADR), HLA-DRA (gene 3122)
Briefly: BSK_CASM3C_HLADR: BioMAP Diversity Plus: CASM3C Assay for Human Leukocyte Antigen - DR isotype (HLADR) Biomarker Activity (AID 2283043).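 Note: cell-surface HLA-DR protein level quantified by ELISA.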 Particulars: primary human coronary artery smooth muscle cells; actives raise or lower the signal.

Read-out in assay [6]: Macrophage colony-stimulating factor (MCSF), CSF1 (gene 1435)
Briefly: BSK_CASM3C_MCSF: BioMAP Diversity Plus: CASM3C Assay for Macrophage colony-stimulating factor (MCSF) Biomarker Activity (AID 2283044).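 Note: M-CSF protein amount quantified by ELISA after 24 h exposure.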 Particulars: primary human coronary artery smooth muscle cells; actives raise or lower the signal.

Read-out in assay [7]: Low-density lipoprotein receptor (LDLR), LDLR (gene 3949)
Briefly: BSK_CASM3C_LDLR: BioMAP Diversity Plus: CASM3C Assay for Low-density lipoprotein receptor (LDLR) Biomarker Activity (AID 2283045).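 Note: LDLR protein level on the cell surface quantified by ELISA.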 Particulars: primary human coronary artery smooth muscle cells; actives raise or lower the signal.

Read-out in assay [8]: Monocyte Chemoattractant Protein-1 (MCP1), CCL2 (gene 6347)
Briefly: BSK_CASM3C_MCP1: BioMAP Diversity Plus: CASM3C Assay for Monocyte Chemoattractant Protein-1 (MCP1) Biomarker Activity (AID 2283046).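 Note: MCP-1 level quantified by ELISA 24 h after dosing.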 Particulars: primary human coronary artery smooth muscle cells; actives raise or lower the signal.

Assay [9] in a line: BSK_CASM3C_Proliferation: Cell Proliferation Assessment in the BioMAP Diversity Plus: CASM3C Assay (AID 2283047).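 Note: sulforhodamine B total protein stain as relative cell number at 560 nm; sub-confluent cells exposed 48 h before staining; fitted both ways against DMSO so gain or loss of cell number.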 The conditions noted are these: primary human coronary artery smooth muscle cells.
Read-out in assay [10]: Monokine induced gamma interferon (MIG), CXCL9 (gene 4283)
Briefly: BSK_CASM3C_MIG: BioMAP Diversity Plus: CASM3C Assay for Monokine induced gamma interferon (MIG) Biomarker Activity (AID 2283048).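 Note: MIG protein level measured by ELISA.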 Particulars: primary human coronary artery smooth muscle cells; actives raise or lower the signal.

Read-out in assay [11]: serum amyloid A (SAA), SAA1 (gene 6288)
Briefly: BSK_CASM3C_SAA: BioMAP Diversity Plus: CASM3C Assay for serum amyloid A (SAA) Biomarker Activity (AID 2283049).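 Note: SAA protein level quantified by ELISA.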 Particulars: primary human coronary artery smooth muscle cells; actives raise or lower the signal.

The nature of assay [12]: BSK_CASM3C_SRB: Viability Assessment in the BioMAP Diversity Plus: CASM3C Assay (AID 2283050).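 Note: total protein by SRB staining as cytotoxicity measure in parallel cultures; cells exposed to compound for 24 h.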 The conditions noted are these: primary human coronary artery smooth muscle cells.
Read-out in assay [13]: Thrombomodulin, THBD (gene 7056)
Briefly: BSK_CASM3C_Thrombomodulin: BioMAP Diversity Plus: CASM3C Assay for Thrombomodulin Biomarker Activity (AID 2283051).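 Note: thrombomodulin protein level measured by ELISA 24 h after dosing.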 Particulars: primary human coronary artery smooth muscle cells; actives raise or lower the signal.

Read-out in assay [14]: Tissue Factor, F3 (gene 2152)
Briefly: BSK_CASM3C_TissueFactor: BioMAP Diversity Plus: CASM3C Assay for Tissue Factor Biomarker Activity (AID 2283052).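 Note: cell surface tissue factor protein level read by ELISA.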 Particulars: primary human coronary artery smooth muscle cells; actives raise or lower the signal.

Read-out in assay [15]: Interferon-gamma inducible Protein 10 (IP10), CXCL10 (gene 3627)
Briefly: BSK_hDFCGF_IP10: BioMAP Diversity Plus: hDFCGF Assay for Interferon-gamma inducible Protein 10 (IP10) Biomarker Activity (AID 2283053). The conditions noted are these: primary human foreskin fibroblasts; actives raise or lower the signal. The procedure, abridged:
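Chemical-treated human skin fibroblasts (primary) were sampled at 24 h for IP-10 by ELISA. Both increases and decreases relative to DMSO were scored.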

Read-out in assay [16]: Urokinase-type plasminogen activator receptor (uPAR), PLAUR (gene 5329)
Briefly: BSK_CASM3C_uPAR: BioMAP Diversity Plus: CASM3C Assay for Urokinase-type plasminogen activator receptor (uPAR) Biomarker Activity (AID 2283054).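 Note: cell-surface uPAR protein level quantified by ELISA.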 Particulars: primary human coronary artery smooth muscle cells; actives raise or lower the signal.

Read-out in assay [17]: Vascular cell adhesion molecule 1 (VCAM1), VCAM1 (gene 7412)
Briefly: BSK_CASM3C_VCAM1: BioMAP Diversity Plus: CASM3C Assay for Vascular cell adhesion molecule 1 (VCAM1) Biomarker Activity (AID 2283055).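 Note: VCAM-1 protein level quantified by ELISA on the cells.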 The conditions noted are these: primary human coronary artery smooth muscle cells; actives raise or lower the signal.

Read-out in assay [18]: Collagen III, COL3A1 (gene 1281)
Briefly: BSK_hDFCGF_CollagenIII: BioMAP Diversity Plus: hDFCGF Assay for Collagen III Biomarker Activity (AID 2283056). Particulars: primary human foreskin fibroblasts; actives raise or lower the signal. The procedure, abridged: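 ELISA readout of Collagen III in human dermal (foreskin) fibroblasts, taken 24 h post-treatment. Gain or loss relative to DMSO vehicle fitted in both directions.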

Read-out in assay [19]: Epidermal growth factor receptor (EGFR), EGFR (gene 1956)
Briefly: BSK_hDFCGF_EGFR: BioMAP Diversity Plus: hDFCGF Assay for Epidermal growth factor receptor (EGFR) Biomarker Activity (AID 2283057). The conditions noted are these: primary human foreskin fibroblasts; actives raise or lower the signal. Put shortly: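 Cell-based multiplexed assay in primary human foreskin fibroblasts. EGFR is read by ELISA 24 h after treatment and compared with DMSO controls.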

Read-out in assay [20]: Interleukin-8 (IL8), CXCL8 (gene 3576)
Briefly: BSK_hDFCGF_IL8: BioMAP Diversity Plus: hDFCGF Assay for Interleukin-8 (IL8) Biomarker Activity (AID 2283058). Particulars: primary human foreskin fibroblasts; actives raise or lower the signal. Put shortly:
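IL-8 levels read by ELISA at 24 hours after dosing human skin fibroblast cultures. Parallel SRB staining assessed overt cytotoxicity, and gain or loss of signal was fitted against DMSO control.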

As to `O=C(O)c1nc(Cl)ccc1Cl`, the outcome in assay [1], in assay [2], in assay [3], in [4], in assay [5] and in assay [6] was inactive. For the same molecule, the result in [7], in assay [8], in assay [9], in [10], in assay [11] and in [12] was inactive. For the same molecule, the outcome in assay [13], in assay [14], in [15], in [16], in assay [17] and in assay [18] was inactive. Moreover, the result in assay [19] and in [20] was inactive. In [8], the AC50 is 147 nM (active).

In the case of `CO/C=C(/C(=O)OC)c1ccccc1Oc1cc(Oc2ccccc2C#N)ncn1`, the outcome in assay [1], in [2], in assay [3], in assay [4], in assay [5] and in assay [6] was inactive. Moreover, the result in [7], in [8], in [9], in assay [10], in [11] and in assay [12] was inactive. Besides, the result in assay [13], in assay [14], in [15], in [16], in [17] and in [19] was inactive. For the same molecule, the outcome in [20] was inactive. Further, the AC50 was 15.8 µM (active) and 21.1 µM (active) in assay [2]; 28.2 µM (active) in [3]; 30.7 µM (active) and 37.9 µM (active) and 37.6 µM (active) in assay [8]; 13.5 µM (active) and 27.1 µM (active) and 13.9 µM (active) in assay [9]; 12.1 µM (active) in [15]; 16.9 µM (active) [middle of 4 runs] in assay [18].

With `Cc1ccc(-c2c(Cl)nc(C#N)n2S(=O)(=O)N(C)C)cc1`, the outcome in assay [1], in [2], in assay [3], in [4], in assay [5] and in [6] was inactive. Besides, the result in assay [7], in [8], in assay [9], in assay [10], in assay [11] and in assay [12] was inactive. For the same molecule, the outcome in assay [13], in assay [14], in assay [16], in assay [17], in assay [19] and in assay [20] was inactive. Also, the values for the AC50 in assay [15] and in assay [18] were 6.3 µM (active) and 13.9 µM (active), respectively.

With `CC(C)(C)c1ccc(CSc2cnn(C(C)(C)C)c(=O)c2Cl)cc1`, the outcome in assay [1], in [2], in [3], in [4], in assay [5] and in assay [6] was inactive. Further, the result in assay [8], in [10], in assay [11], in assay [12], in assay [14] and in assay [15] was inactive. Further, the outcome in assay [16], in [17], in assay [19] and in assay [20] was inactive. For the same molecule, the AC50 is 20 µM (active) in assay [7], 6.17 µM (active) in assay [9], 31.8 µM (active) in [13] and 12.9 µM (active) in assay [18].

Take `COc1ccc(C(c2ccc(OC)cc2)C(Cl)(Cl)Cl)cc1`: the result in assay [1], in assay [3], in assay [4], in [5], in [6] and in assay [7] was inactive. For the same molecule, the result in assay [8], in assay [10], in assay [11], in assay [14], in [16] and in assay [17] was inactive. In addition, the outcome in assay [18], in [19] and in assay [20] was inactive. For the same molecule, the AC50 was 14 µM (active) in [2]; 15.1 µM (active) in [9]; 18.4 µM (active) in assay [12]; 13.1 µM (active) in [13]; 20 µM (active) in assay [15].

Regarding `CC(C)C1(C)N=C(c2nc3ccccc3cc2C(=O)O)NC1=O` (stereo unspecified), the result in [1], in assay [2], in assay [3], in [4], in assay [5] and in [6] was inactive. In addition, the outcome in assay [7], in assay [8], in assay [9], in assay [10], in assay [11] and in assay [12] was inactive. Besides, the result in assay [13], in assay [14], in assay [15], in [16], in assay [17] and in assay [18] was inactive. The outcome in [19] and in assay [20] was inactive.

A word on the AC50: it is the concentration giving half of the maximal activity seen.
